According to ChEMBL document CHEMBL1961873, “Compounds: GSK PKIS; Assays: Nanosyn kinase panel” (2012):

How the values were obtained:
[1] = molecular target: Mast/stem cell growth factor receptor Kit (Homo sapiens) (UniProt P10721); settings: at 1 µM
[2] = tested on: Mast/stem cell growth factor receptor Kit (Homo sapiens), P10721 [D816V]; settings: at 0.1 µM
[3] = tested on: Mast/stem cell growth factor receptor Kit (Homo sapiens), P10721 [D816V]; settings: at 1 µM
[4] = tested on: Mast/stem cell growth factor receptor Kit (Homo sapiens), P10721 [T670I]; settings: at 0.1 µM
Mast/stem cell growth factor receptor Kit (Homo sapiens), P10721 [T670I], sequence (P10721 whole entry T670I): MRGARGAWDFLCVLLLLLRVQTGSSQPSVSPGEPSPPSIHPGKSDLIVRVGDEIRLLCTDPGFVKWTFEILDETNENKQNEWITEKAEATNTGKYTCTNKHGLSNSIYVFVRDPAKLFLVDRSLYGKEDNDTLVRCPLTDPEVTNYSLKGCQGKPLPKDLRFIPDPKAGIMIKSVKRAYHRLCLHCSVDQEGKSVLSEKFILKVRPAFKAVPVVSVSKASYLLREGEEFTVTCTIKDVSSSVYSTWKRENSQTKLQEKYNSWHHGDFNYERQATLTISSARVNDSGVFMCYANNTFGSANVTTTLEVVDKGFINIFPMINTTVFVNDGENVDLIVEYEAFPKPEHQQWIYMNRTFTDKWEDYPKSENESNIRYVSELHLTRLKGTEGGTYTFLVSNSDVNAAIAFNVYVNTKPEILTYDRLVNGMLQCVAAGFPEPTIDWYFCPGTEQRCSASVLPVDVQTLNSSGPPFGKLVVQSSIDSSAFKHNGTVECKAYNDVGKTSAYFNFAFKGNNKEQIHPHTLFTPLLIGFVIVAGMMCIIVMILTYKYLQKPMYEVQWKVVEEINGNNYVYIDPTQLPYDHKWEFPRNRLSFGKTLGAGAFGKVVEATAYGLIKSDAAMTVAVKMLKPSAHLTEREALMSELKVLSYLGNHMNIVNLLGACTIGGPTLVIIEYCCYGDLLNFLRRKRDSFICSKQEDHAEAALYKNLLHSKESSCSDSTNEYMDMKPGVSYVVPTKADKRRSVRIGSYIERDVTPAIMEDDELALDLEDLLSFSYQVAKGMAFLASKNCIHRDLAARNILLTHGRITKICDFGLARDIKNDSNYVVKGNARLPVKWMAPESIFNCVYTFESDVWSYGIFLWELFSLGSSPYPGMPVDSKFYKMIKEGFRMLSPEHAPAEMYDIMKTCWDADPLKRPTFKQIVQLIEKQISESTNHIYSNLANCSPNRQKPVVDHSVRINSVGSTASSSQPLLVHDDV

[5] = tested on: Mast/stem cell growth factor receptor Kit (Homo sapiens), P10721 [T670I]; settings: at 1 µM
[6] = tested on: Mast/stem cell growth factor receptor Kit (Homo sapiens), P10721 [V560G]; settings: at 0.1 µM
Mast/stem cell growth factor receptor Kit (Homo sapiens), P10721 [V560G], sequence (P10721 whole entry V560G): as the sequence (P10721 whole entry T670I) above, with V560G, I670T counted along it

[7] = tested on: Mast/stem cell growth factor receptor Kit (Homo sapiens), P10721 [V560G]; settings: at 1 µM
[8] = molecular target: Tyrosine-protein kinase Lck (Homo sapiens) (UniProt P06239); settings: at 0.1 µM
Tyrosine-protein kinase Lck (Homo sapiens), sequence (P06239 2-509 limits assumed): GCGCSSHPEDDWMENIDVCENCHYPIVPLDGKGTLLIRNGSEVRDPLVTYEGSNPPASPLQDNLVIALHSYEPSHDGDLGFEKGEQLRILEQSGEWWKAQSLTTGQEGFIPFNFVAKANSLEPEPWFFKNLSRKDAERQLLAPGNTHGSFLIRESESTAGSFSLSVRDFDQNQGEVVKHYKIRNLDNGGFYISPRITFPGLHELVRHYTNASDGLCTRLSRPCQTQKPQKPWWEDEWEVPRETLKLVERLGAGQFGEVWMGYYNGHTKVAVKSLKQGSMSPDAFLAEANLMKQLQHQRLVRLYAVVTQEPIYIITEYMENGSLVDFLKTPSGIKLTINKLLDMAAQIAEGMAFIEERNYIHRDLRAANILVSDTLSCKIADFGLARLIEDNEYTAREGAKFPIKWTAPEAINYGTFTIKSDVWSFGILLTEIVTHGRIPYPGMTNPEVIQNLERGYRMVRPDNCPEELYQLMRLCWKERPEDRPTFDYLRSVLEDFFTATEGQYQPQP

[9] = molecular target: Tyrosine-protein kinase Lck (Homo sapiens) (UniProt P06239); settings: at 1 µM
[10] = molecular target: Leukocyte tyrosine kinase receptor (Homo sapiens) (UniProt P29376); settings: at 0.1 µM
Leukocyte tyrosine kinase receptor (Homo sapiens), sequence (P29376 whole entry): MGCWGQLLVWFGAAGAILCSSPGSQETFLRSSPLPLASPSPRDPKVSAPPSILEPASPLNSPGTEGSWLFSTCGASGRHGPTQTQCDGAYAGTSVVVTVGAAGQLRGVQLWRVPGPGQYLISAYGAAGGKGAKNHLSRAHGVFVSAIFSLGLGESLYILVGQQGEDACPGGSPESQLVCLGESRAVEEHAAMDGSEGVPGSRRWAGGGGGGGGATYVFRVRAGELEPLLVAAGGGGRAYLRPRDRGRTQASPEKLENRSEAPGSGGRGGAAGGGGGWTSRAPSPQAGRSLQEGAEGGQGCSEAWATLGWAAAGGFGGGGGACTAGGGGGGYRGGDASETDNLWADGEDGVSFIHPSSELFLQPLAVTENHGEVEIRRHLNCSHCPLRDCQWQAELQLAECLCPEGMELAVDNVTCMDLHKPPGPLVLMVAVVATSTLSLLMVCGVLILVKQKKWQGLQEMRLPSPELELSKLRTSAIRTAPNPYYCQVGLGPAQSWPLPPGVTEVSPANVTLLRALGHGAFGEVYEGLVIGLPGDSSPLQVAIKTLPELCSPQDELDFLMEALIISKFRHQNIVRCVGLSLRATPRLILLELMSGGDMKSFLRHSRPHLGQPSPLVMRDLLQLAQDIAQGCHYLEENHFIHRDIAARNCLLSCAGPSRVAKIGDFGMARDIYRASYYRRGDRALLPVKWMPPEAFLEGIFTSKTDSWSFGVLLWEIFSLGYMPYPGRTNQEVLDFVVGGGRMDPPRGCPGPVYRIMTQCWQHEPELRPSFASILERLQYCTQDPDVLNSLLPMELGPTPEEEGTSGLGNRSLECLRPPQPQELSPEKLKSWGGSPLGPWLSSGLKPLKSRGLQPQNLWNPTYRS

[11] = molecular target: Leukocyte tyrosine kinase receptor (Homo sapiens) (UniProt P29376); settings: at 1 µM
[12] = molecular target: Tyrosine-protein kinase Lyn (Homo sapiens) (UniProt P07948); settings: at 0.1 µM
Tyrosine-protein kinase Lyn (Homo sapiens), sequence (P07948 2-512 limits assumed): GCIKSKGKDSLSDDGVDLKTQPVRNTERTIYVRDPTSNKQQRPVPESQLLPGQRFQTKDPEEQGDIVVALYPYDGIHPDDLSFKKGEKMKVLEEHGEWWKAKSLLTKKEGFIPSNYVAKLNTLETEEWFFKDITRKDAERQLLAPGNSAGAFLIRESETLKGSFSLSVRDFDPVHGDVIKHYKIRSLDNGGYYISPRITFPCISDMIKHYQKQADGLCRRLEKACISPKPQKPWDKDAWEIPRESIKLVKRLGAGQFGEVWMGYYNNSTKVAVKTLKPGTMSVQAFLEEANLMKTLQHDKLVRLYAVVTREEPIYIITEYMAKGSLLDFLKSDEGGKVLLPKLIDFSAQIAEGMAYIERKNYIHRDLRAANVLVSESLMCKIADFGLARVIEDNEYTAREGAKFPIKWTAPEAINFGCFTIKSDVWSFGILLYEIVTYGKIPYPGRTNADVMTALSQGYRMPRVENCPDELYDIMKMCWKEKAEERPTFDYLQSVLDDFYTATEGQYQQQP

[13] = molecular target: Tyrosine-protein kinase Lyn (Homo sapiens) (UniProt P07948); settings: at 1 µM
[14] = molecular target: Tyrosine-protein kinase Lyn (Homo sapiens) (UniProt P07948); settings: at 0.1 µM; remark: listed apart in the source
[15] = molecular target: Tyrosine-protein kinase Lyn (Homo sapiens) (UniProt P07948); settings: at 1 µM; remark: listed apart in the source
[16] = molecular target: T1, Tyrosine-protein kinase Mer (Homo sapiens) (UniProt Q12866); settings: at 0.1 µM
T1 sequence (whole entry): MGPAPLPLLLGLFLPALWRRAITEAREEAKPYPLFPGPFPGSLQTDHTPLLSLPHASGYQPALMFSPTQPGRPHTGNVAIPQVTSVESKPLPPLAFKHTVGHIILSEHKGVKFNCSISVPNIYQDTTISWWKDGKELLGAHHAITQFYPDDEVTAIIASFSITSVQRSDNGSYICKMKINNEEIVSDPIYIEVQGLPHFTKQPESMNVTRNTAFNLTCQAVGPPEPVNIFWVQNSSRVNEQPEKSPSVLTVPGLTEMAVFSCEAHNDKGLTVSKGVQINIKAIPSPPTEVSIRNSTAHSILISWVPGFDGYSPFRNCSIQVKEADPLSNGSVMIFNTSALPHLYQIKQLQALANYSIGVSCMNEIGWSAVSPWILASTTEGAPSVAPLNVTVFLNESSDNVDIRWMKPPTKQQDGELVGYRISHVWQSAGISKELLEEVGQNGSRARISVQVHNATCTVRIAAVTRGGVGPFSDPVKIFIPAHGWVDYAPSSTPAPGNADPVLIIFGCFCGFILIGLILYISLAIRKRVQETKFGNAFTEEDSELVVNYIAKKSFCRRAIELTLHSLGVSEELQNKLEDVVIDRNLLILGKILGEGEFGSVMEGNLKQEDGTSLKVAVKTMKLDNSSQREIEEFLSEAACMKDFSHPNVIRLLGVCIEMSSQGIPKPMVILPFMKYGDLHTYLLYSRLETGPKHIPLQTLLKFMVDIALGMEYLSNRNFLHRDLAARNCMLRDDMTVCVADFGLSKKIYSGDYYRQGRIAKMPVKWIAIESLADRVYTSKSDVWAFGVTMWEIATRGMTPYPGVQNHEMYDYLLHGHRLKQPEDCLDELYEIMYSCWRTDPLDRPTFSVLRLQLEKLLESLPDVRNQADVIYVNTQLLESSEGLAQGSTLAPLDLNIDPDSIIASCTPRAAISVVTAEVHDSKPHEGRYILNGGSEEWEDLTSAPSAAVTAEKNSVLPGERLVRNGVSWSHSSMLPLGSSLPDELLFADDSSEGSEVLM

[17] = molecular target: T1, Tyrosine-protein kinase Mer (Homo sapiens); settings: at 1 µM
[18] = molecular target: Hepatocyte growth factor receptor (Homo sapiens) (UniProt P08581); settings: at 0.1 µM
Hepatocyte growth factor receptor (Homo sapiens), sequence (P08581 whole entry): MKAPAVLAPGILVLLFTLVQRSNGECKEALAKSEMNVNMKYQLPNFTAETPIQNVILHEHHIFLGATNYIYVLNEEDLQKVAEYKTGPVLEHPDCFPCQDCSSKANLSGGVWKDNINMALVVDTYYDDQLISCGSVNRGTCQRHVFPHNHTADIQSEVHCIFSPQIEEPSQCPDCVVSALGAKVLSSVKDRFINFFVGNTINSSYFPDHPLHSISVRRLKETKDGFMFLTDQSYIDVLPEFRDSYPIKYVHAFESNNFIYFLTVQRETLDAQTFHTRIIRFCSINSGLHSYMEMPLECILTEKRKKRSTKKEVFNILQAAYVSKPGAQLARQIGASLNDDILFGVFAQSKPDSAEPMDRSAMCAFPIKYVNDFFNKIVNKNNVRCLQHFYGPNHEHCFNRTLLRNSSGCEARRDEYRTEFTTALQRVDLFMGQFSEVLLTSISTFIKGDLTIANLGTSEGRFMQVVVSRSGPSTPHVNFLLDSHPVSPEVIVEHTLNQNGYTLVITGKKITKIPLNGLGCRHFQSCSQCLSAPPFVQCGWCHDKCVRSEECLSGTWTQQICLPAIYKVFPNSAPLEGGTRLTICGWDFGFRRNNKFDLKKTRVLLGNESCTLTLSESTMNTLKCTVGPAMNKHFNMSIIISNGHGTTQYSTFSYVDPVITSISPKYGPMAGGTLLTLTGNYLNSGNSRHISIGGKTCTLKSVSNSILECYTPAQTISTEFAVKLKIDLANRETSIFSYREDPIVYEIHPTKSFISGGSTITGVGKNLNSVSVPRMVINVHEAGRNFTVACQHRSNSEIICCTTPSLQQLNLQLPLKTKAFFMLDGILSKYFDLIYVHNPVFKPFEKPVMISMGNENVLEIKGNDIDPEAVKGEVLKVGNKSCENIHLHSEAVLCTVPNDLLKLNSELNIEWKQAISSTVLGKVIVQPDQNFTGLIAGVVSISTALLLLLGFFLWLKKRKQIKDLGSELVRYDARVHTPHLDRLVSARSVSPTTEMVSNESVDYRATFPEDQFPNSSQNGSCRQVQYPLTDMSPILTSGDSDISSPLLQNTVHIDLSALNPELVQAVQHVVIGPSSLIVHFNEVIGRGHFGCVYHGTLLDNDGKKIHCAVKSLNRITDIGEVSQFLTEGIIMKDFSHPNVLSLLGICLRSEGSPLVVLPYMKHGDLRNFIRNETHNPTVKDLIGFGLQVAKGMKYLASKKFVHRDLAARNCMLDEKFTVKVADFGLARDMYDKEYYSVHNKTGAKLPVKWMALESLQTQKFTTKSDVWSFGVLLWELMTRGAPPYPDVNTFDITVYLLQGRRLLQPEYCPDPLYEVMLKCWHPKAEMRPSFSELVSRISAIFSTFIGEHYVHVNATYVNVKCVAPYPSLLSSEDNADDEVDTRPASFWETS

[19] = molecular target: Hepatocyte growth factor receptor (Homo sapiens) (UniProt P08581); settings: at 1 µM
[20] = molecular target: T2, Muscle, skeletal receptor tyrosine-protein kinase (Homo sapiens) (UniProt O15146); settings: at 0.1 µM;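 note: values are mean inhibition of MuSK from the GSK PKIS kinase screening panel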
T2 sequence (whole entry): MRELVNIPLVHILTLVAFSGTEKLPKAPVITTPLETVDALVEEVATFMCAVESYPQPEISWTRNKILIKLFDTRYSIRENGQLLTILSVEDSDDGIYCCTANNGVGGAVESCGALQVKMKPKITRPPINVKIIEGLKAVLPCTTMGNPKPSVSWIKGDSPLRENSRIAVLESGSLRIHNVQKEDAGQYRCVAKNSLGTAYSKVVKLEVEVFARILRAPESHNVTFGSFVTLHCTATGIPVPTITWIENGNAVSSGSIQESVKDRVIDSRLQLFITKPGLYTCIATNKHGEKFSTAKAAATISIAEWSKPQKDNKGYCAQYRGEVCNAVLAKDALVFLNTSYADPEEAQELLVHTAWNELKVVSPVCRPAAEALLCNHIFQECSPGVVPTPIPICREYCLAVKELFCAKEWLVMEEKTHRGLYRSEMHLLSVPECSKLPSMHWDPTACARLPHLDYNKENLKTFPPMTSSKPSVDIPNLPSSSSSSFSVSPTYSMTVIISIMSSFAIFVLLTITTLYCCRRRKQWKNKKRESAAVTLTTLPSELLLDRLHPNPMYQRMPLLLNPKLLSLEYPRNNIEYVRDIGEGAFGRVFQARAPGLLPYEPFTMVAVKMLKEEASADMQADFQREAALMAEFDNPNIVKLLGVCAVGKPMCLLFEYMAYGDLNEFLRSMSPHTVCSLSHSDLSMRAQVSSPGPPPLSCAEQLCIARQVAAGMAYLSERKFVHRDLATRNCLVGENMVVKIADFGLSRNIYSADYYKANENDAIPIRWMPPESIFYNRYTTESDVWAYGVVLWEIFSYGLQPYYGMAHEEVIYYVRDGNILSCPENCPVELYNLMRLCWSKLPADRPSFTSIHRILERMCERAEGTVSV

Mast/stem cell growth factor receptor Kit (Homo sapiens), P10721 [D816V], sequence (P10721 whole entry D816V): as the sequence (P10721 whole entry T670I) above, with I670T, D816V counted along it
Mast/stem cell growth factor receptor Kit (Homo sapiens), sequence (P10721 whole entry): as the sequence (P10721 whole entry T670I) above, with I670T counted along it

Structure (SMILES) | inhibition [1] | inhibition [2] | inhibition [3] | inhibition [4] | inhibition [5] | inhibition [6] | inhibition [7] | inhibition [8] | inhibition [9] | inhibition [10] | inhibition [11] | inhibition [12] | inhibition [13] | inhibition [14] | inhibition [15] | inhibition [16] | inhibition [17] | inhibition [18] | inhibition [19] | inhibition [20]
COC(=O)Nc1nc2cc(Oc3cccc(NC(=O)Nc4cc(C(F)(F)F)ccc4F)c3)ccc2[nH]1 | 48.2% | 1.96% | -0.67% | -2.55% | 2.17% | 4.04% | 38.8% | 1.15% | 10.5% | 0.06% | 24.9% | 7.9% | 45.9% | 5.64% | 41.6% | -1.21% | -0.14% | 1% | 0.32% | 4.58%
[O-][S+]1CCN(Cc2ccc(-c3ccc4ncnc(Nc5ccc(OCc6ccccc6)c(F)c5)c4c3)o2)CC1 | 3.42% | 2.25% | -1.53% | 0.34% | 1.07% | -2.07% | -2.71% | 1.81% | 7.89% | 2.21% | 3.33% | 2.19% | 5.34% | 1.2% | 1.42% | 42.1% | 81.8% | 6.51% | 0.93% | 1.44%
Cc1ccc(NC(=O)c2ccnc(N3CCCC3)c2)cc1-c1ccc(C(=O)NCC2CC2)cc1 | 2.92% | 2.61% | 7.08% | 2.54% | 3.2% | 0.26% | 1.23% | -3.71% | 1.56% | 2.27% | 2.5% | 3.64% | 8.64% | 1.83% | 5.14% | 1.62% | 3.81% | 9.41% | 7.36% | 4.38%
CNC(=O)c1cncc(/C=C/c2c(Cl)cccc2Cl)c1 | 33.4% | 2.74% | 1.88% | 0.36% | 0.46% | -1.49% | 10.9% | 1.21% | 9.89% | 3.47% | 5.04% | 11.1% | 48.7% | 7.62% | 43.5% | 2.3% | 2.24% | 2.67% | 1.88% | 3.75%
Fc1cccc(COc2ccc(Nc3ncnc4cc(-c5ccc[nH]5)sc34)cc2Cl)c1 | 2.05% | 0.67% | 1.62% | 1.82% | 2.49% | 0.61% | 1.53% | -1.91% | 2.29% | 2.11% | 9.35% | 2.95% | 7.02% | 1.43% | 4.65% | 1.29% | 5.95% | -0.09% | 4.48% | 1.3%
CC1=C(C(=O)Nc2ccc3[nH]ncc3c2)C(c2ccc(F)cc2)NC(=O)N1 (stereo not given) | 3.87% | 0.52% | 1.15% | 1.53% | 0.34% | -1.67% | 0.31% | -0.28% | 3.1% | 0.93% | 1.52% | 2.06% | 2.69% | 0.99% | 1.73% | 1.43% | 0.93% | 3% | 14.9% | 1.49%
COc1ccc2cc(-c3c(-c4ccncc4)nc(-c4ccc([S+](C)[O-])cc4)n3C)ccc2c1 (stereo not given) | -0.76% | 1.61% | 4.68% | -0.37% | -0.98% | 2.62% | 0.15% | 2.55% | 6.96% | 2.55% | 2.37% | 2.95% | 9.35% | 1.98% | 6.67% | 0.48% | 6.32% | 4.07% | -0.71% | 1.76%
Cn1cc(C=C2C(=O)Nc3cccnc32)c2ccccc21 | 52.7% | 2.87% | 5.81% | 2.37% | 19.8% | -1.28% | 3.99% | 4.03% | 25.5% | 2.72% | 5.51% | 6.97% | 41.8% | 5.53% | 36% | 2.2% | 16.9% | 0.96% | 5.5% | 3.74%
COc1cc2ncn(-c3cc(O[C@H](C)c4ccccc4Cl)c(C(N)=O)s3)c2cc1OC | 27.1% | 4.82% | 14.6% | 5.66% | 32.1% | 4.1% | 13.9% | 5.7% | 27.7% | 3.77% | 11.3% | 6.61% | 27.9% | 5.21% | 23.9% | 5.63% | 22.6% | 4.85% | 17% | 29.3%
O=C1Nc2ccc(C(=O)c3ccco3)cc2C1=Cc1cc(Cl)c(O)c(Cl)c1 | 63.5% | 1.83% | 0.61% | 2.58% | 21.1% | 3.94% | 6.75% | 2.53% | 12.8% | 9.03% | 44.2% | 5.67% | 18.9% | 2.95% | 16.2% | 1.35% | 4.42% | 2.06% | 15.7% | 4.03%
CS(=O)(=O)Nc1ccc(N/C=C2\C(=O)Nc3ccccc32)cc1 | 86.6% | -1.84% | -0.2% | 7.79% | 61.3% | 4.08% | 20.4% | -0.69% | 5.83% | 0.19% | 3.76% | 0.65% | 12.1% | -0.91% | 11.3% | -0.15% | 3.63% | -4.32% | -0.23% | 2.12%
COc1ccc(COc2ccc(Cc3cnc(N)nc3N)cc2OC)cc1 | 7.39% | -2.58% | -2.51% | -2.93% | -3.14% | 5.62% | 8.16% | 0.03% | 2.78% | -1.03% | -0.41% | 0.58% | 0.33% | 0.18% | 2.08% | 2.31% | 3.48% | 2.14% | 5.98% | 4.72%
CC1=C(C(=O)Nc2ccc3[nH]ncc3c2)C(c2ccc(Cl)c(Cl)c2)CC(=O)N1 (stereo not given) | 2.48% | -0.94% | 1.14% | 0.21% | 1.52% | 2.42% | 4.56% | 4.63% | 30% | 1.06% | 0.02% | 3.35% | 9.96% | 2.18% | 7.24% | 0.79% | 1.25% | -0.1% | 5.85% | 2.88%
